Bioassay records deposited in PubChem by several laboratories.
Most compounds without a hit are left out; they make up all but 3% or so of the library.
PAX8 reporter: inhibitors of PAX8 transcriptional activity in RMG-I cells. actives 1.2% (n = 360,000). RMG-I TPO-luciferase reporter, SteadyGlo, 24 h. AID 652154. inhibition, % at 12.6 µM;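 active = mean replicate inhibition at least 60% with every replicate also reaching 60%; inconclusive = only one of the two criteria is met; inactive = mean below 60% and not all replicates reaching 60%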;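 also: luciferase light reporting Pax8 driven TPO promoter activity; plate controls were median of neutral control wells for no effect and mitoxantrone controls for full effect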
TRPM1 prom inh: inhibitors of MITF-driven TRPM1 promoter in melanoma cells | SK-MEL-5 TRPM1 promoter luciferase, 24 h | actives 0.83% (n = 330,000) | inhibition, % at 12.5 µM | AID 488899;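 active = mean inhibition across replicates of 60% or more, whatever share of single replicates reaches that level; inconclusive = some that reach 60%, reason not given; inactive = mean inhibition across replicates below 60%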
ABHD5 PLIN5 PPI: inhibitors of human ABHD5-perilipin-5 interaction; Q00G26+Q8WTS1; actives 0.78% (n = 360,000); Split G. princeps luciferase complementation, luminescence, 4 h; inhibition, % at 4 µM;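 active = inhibition above the mean inhibition across every tested compound plus 3 SD, cut at about 22% in these data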;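 also: 0% = DMSO only wells and the 100% control is not disclosed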
Target sequence (Q00G26 whole entry, looked up): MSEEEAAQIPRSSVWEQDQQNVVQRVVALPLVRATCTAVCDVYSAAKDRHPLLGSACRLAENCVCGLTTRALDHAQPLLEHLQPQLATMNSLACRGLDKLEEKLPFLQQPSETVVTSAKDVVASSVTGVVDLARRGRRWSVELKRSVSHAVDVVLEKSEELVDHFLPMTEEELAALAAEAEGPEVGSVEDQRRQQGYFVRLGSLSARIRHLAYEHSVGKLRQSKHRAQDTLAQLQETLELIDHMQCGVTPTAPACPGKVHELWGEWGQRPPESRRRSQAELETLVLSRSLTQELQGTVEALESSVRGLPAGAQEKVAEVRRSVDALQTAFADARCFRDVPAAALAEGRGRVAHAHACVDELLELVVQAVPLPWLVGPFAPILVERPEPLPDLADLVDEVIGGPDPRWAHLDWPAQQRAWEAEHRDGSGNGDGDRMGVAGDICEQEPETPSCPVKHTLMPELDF
Target sequence (Q8WTS1 whole entry, looked up): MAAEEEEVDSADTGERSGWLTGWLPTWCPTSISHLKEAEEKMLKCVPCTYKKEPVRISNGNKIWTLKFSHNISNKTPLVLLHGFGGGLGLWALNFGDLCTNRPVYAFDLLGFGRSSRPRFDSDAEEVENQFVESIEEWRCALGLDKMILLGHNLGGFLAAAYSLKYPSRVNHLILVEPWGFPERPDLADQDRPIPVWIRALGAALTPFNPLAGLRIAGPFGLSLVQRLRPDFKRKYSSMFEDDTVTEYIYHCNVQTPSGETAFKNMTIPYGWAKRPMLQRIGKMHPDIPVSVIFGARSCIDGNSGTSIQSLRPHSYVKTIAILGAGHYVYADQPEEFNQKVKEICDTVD
Shn3 inh set2: inhibitors of Schnurri-3 3'UTR reporter in osteoblasts | actives 0.52% (n = 360,000) | Clone20 osteoblast Shn3 3'UTR firefly luciferase, 24 h | inhibition, % at 12.5 µM;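 active = mean inhibition of at least 75% with every replicate also reaching 75%; inconclusive = mean inhibition at least 75% but some replicate below; inactive = mean inhibition below 75%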;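 also: 0% = median of neutral control wells and 100% = pilot-screen positive control compound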
EWS-Fli block: blocks EWS/Fli oncoprotein-driven transcription | A673 NR0B1-luciferase reporter, viability-normalised | inhibition, % at 12.6 µM | actives 0.67% (n = 350,000);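 active = mean inhibition of at least 50% after viability correction, with every replicate also passing that limit; inconclusive = mean reaches 50% but only one of two replicates passes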;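 also: firefly luciferase signal divided by Alamar Blue viability fluorescence both relative to DMSO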
Peg3 promoter: inhibitors of Peg3 promoter; HeLa PEG-Prom luciferase reporter, luminescence, overnight; inhibition, % at 20 µM; actives 1.7% (n = 360,000); AID 588405;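 active = inhibition of at least 50% at 20 µM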
Starred values were filed as active, the others as inactive; ? = inconclusive; . = no result given.

SMILES	PAX8 reporter	TRPM1 prom inh	ABHD5 PLIN5 PPI	Shn3 inh set2	EWS-Fli block	Peg3 promoter
Cc1ccc(-c2ccc3c(c2)O[C@@H](CN(C)CC2CCCC2)[C@H](C)CN([C@@H](C)CO)S3(=O)=O)cc1	.	.	.	.	20	.
CO[C@@H]1CN(C)C(=O)c2cc(NC(=O)c3ccno3)ccc2OC[C@H](C)N(S(C)(=O)=O)C[C@@H]1C	-14	.	.	.	25	.
C[C@@H]1CN([C@H](C)CO)C(=O)c2cc(NS(=O)(=O)c3ccc(Cl)cc3)ccc2O[C@@H](C)CCCCO[C@@H]1CN(C)C(=O)C1CCCCC1	64*	.	.	.	5	.
C[C@@H]1CCCCO[C@H](CN(C)S(=O)(=O)c2ccc(Cl)cc2)[C@@H](C)CN([C@@H](C)CO)C(=O)c2cc(NC(=O)Nc3ccc(C(F)(F)F)cc3)ccc2O1	82*	.	.	.	45	.
C[C@H]1CCCCO[C@H](CN(C)Cc2ccc(Cl)c(Cl)c2)[C@@H](C)CN([C@@H](C)CO)C(=O)c2cc(NS(=O)(=O)c3ccccc3)ccc2O1	5	.	.	.	15	.
OC[C@@H]1CC[C@@H]2O[C@H](CCc3ccc(-c4ccccc4)cc3)[C@@H](n3cc(C4CC4)nn3)C[C@@H]2O1	3	.	.	.	12	.
CCN(CC)CCNC(=O)c1ccc(NC(=O)c2cc(-c3ccco3)nc3ccccc23)cc1	-19	70*	4	21	.	61*
C#CCN(C[C@@H]1[C@@H](OC(=O)NCC2CCCCC2)[C@@H](OC(=O)NCC2CCCCC2)CN(C(=O)OC(C)C)N1C(=O)OC(C)C)S(=O)(=O)c1ccc(C)cc1	72*	.	14	45	11	-10
Cc1ccc(O)c(N=Nc2nccs2)c1	28	20	-7	93*	12	-6
Cc1cc(C)cc(OCC(=O)N/N=C/c2ccc([N+](=O)[O-])o2)c1	17	66*	1	10	13	1
C[C@H]1CCCCO[C@H](CN(C)C(=O)Cc2ccccc2)[C@@H](C)CN([C@@H](C)CO)C(=O)c2cc(NS(=O)(=O)c3cn(C)cn3)ccc2O1	13	.	.	.	2	.
COc1ccc(S(=O)(=O)N(C)C[C@@H]2OCCCC[C@H](C)Oc3ccc(NS(=O)(=O)c4ccc(Cl)cc4)cc3C(=O)N([C@H](C)CO)C[C@@H]2C)cc1	79*	.	.	.	17	.
C[C@@H]1CN([C@@H](C)CO)C(=O)c2cc(NC(=O)CCC(F)(F)F)ccc2O[C@@H](C)CCCCO[C@H]1CN(C)Cc1ccc(Cl)c(Cl)c1	47	.	.	.	16	.
C[C@@H]1CN([C@H](C)CO)C(=O)c2c(c3ccccc3n2C)-c2ccccc2CO[C@@H]1CN(C)S(=O)(=O)c1cccc(F)c1	-45	.	.	.	-9	.
COc1cccc(C(=O)/C=C/c2ccc(SC)cc2)c1	.	-14	23*	-5	-46	-60
Cc1cc(C)c(S(=O)(=O)/N=C2/C=C(Sc3ncn[nH]3)C(=O)c3ccccc32)cc1C	102*	89*	18	94*	.	106*
Cc1ccc(NC(=O)c2cc(-c3ccccc3)nn2-c2ccccc2)cc1	11	-1	3	11	-1	-157
CC(C)(C)OC(=O)[C@H](Cc1ccccc1)NC(=O)c1nc[nH]c1C(=O)N[C@@H](Cc1ccccc1)C(=O)OC(C)(C)C	104*	13	-4	16	17	25
O=C1NC2c3c(Cl)sc(Cl)c3C(=O)C2O1 (stereo not given)	31	4	12	-3	12	68*
Cc1ccc(S(=O)(=O)N[C@@H]2CC[C@@H](CC(=O)NCc3ccc(Cl)c(Cl)c3)O[C@@H]2CO)cc1	10	.	.	.	-3	.
CCN(CC)S(=O)(=O)c1ccc(NC(=O)Nc2cccc(C(F)(F)F)c2)cc1	.	60*	-25	96*	.	52*
O=C(Cc1ccccn1)N1CC(=O)N2[C@@H](CO)[C@H](c3ccc(C#CC4CCCC4)cc3)[C@@H]2C1	.	.	.	.	15	.
Nc1nc(NCc2ccccc2)nc(NCc2ccccc2)c1[N+](=O)[O-]	2	-5	3	3	.	14
COc1ccccc1-c1ccc2c(c1)O[C@H](CN(C)S(=O)(=O)c1ccc(F)cc1)[C@H](C)CN([C@H](C)CO)S2(=O)=O	42	.	.	.	18	.
CCOC(=O)N1CCC(NC(=O)c2ccc3c(c2)N=C(CC)c2cc(C)ccc2S3)CC1	48	25	6	40	.	34
SMILES	PAX8 reporter	TRPM1 prom inh	ABHD5 PLIN5 PPI	Shn3 inh set2	EWS-Fli block	Peg3 promoter
COc1cc(NC(=O)c2ccco2)c(C(=O)OCC(=O)c2c[nH]c3ccccc23)cc1OC	51	-7	4	15	.	75*
Cc1ccccc1C(=O)N1CCN(c2ccc([N+](=O)[O-])c(NCc3cccnc3)c2)CC1	12	-3	2	26	.	46
C[C@H](CO)N1C[C@H](C)[C@H](CN(C)C(=O)c2ccc(F)cc2)Oc2ncc(/C=C/c3ccccc3)cc2C1=O	.	.	.	.	-1	.
COc1ccc2c(CC(=O)Nc3nc(C)cs3)coc2c1	-33	-8	-5	-16	-37	-73
O=C1c2c(Br)c(Br)c(Br)c(Br)c2C(=O)N1c1ccccn1	16	28	1	-3	19	52*
CSc1ccc(CN2CCC(CO)(Cc3ccc(Cl)cc3)CC2)cc1	45	22	15	12	34	73*
Cc1ccc(-c2csc(N/N=C/c3ccco3)n2)cc1	.	-72	-7	-56	.	-390
CNC[C@@H]1OCCCC[C@H](C)Oc2ccc(NC(=O)c3ccncc3)cc2C(=O)N([C@@H](C)CO)C[C@H]1C	-11	.	.	.	-9	.
CCOCCc1nnc(NC(=O)CCS(=O)(=O)c2ccccc2)s1	65*	1	0	-6	-28	-3
Cc1ccccc1OCC(=O)N/N=C/c1ccc([N+](=O)[O-])o1	18	79*	11	-13	3	7
CCN(CC)S(=O)(=O)c1cccc(NC(=O)CNc2cccc(S(=O)(=O)N3CCOCC3)c2)c1	.	41	-6	88*	.	17
CC(C)C#Cc1ccc([C@@H]2[C@H]3CN(C(=O)c4ccc(F)cc4)CCCCN3[C@H]2CO)cc1	20	.	.	.	15	.
COc1ccc(CC(N)c2csc(Nc3ccc(C(=O)c4ccccc4)cc3)n2)cc1 (stereo not given)	17	.	11	33	17	66*
CC1C(c2ccccc2)N(C)C(c2ccccc2)C(C)C1(O)C#Cc1ccccc1 (stereo not given)	-6	6	-25	3	3	62*
CCN1CCN(CCCNC(=O)c2ccc3c(Cl)c4c(nc3c2)CCCC4)CC1	9	92*	3	-1	7	74*
O=C(Nc1cccc(/C=C/c2nc3ccccc3c(=O)[nH]2)c1)c1ccccc1Cl	-34	-65	2	-38	-76	-13
O=C(C[C@H]1CC[C@@H]2[C@H](COC[C@H](O)CN2C(=O)Nc2ccc(Cl)c(Cl)c2)O1)NCc1ccc(Cl)cc1	14	.	.	.	-1	.
O=C(C[C@H]1CC[C@@H]2[C@H](COC[C@@H](O)CN2Cc2ccc3c(c2)OCO3)O1)Nc1ccc(-c2ccccc2)cc1	52	.	.	.	9	.
